From PubChem
BAZ2B inh = inhibitors of human BAZ2B bromodomain; Q9UIF8; AlphaScreen BAZ2B-H3K14Ac peptide displacement; Potency, µM (titrated, usually from 114 µM), usual class: inhibitors; 360,000 compounds, 4.4% hits; AID 504333; further: nearly all actives have a fitted effect of over 60% in size
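AlphaScreen displacement of biotin-H3(5-23)K14Ac peptide (50 nM final) from BAZ2B (50 nM final) in PBS pH 7.4, 0.01% Tween-20; complex preformed 30 min RT, then compounds (top 110 uM) 30 min RT, beads 20 min dark.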
HP1b binding inh = inhibitors of HP1-beta chromodomain binding to methylated histone tails; P83916; 390,000 compounds, 0.56% hits; Potency, µM (series often up to 114 µM), actives largely listed as inhibitors; AlphaScreen HP1-beta / biotin-H3K9me3 peptide binding; further: nearly all actives have a fitted effect of over 70% in size
Target sequence (P83916 whole entry, looked up): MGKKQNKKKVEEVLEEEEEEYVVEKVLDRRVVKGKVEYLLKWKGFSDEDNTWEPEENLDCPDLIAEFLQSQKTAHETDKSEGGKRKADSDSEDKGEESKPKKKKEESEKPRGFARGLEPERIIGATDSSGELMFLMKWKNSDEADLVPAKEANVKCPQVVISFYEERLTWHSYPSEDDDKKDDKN
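AlphaScreen: HP1-beta (50 nM) preformed 30 min with biotin-H3(1-18)K9me3 peptide (50 nM) in PBS pH 7.4, 0.01% Tween-20. Compound added for 30 min at RT, then streptavidin donor/nickel chelate acceptor beads (10 ug/mL) for 30 min.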
JMJD2A Tudor inh = inhibitors of human JMJD2A Tudor domain | O75164 | Potency, µM (doses to about 114 µM), usual class: inhibitors | 390,000 compounds, 4.4% hits | AlphaScreen JMJD2A-Tudor / H3K4me3 peptide binding; further: nearly all actives have a fitted effect of over 50% in size
Sfp PPTase inh = Sfp phosphopantetheinyl transferase inhibition | Biochemical Sfp PPTase activity, qHTS | 310,000 compounds, 3.5% hits | Potency, µM, most hits filed as inhibitors | Q9F4F7;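 further: the enzyme is Sfp with the accession as filed and its product quenches rhodamine fluorescence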
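After 15 min at room temperature with compound, 15 nM Sfp received 5 uM rhodamine-CoA plus 12.5 uM BHQ-2-ybbR (50 mM Hepes pH 7.6, 10 mM MgCl2). Rate came from the fluorescence difference over 30 min, ex 525/em 598 nm.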
PLK1 PBD inh = inhibitors of human PLK1 polo-box domain binding; Plk1 PBD binding of FITC phosphopeptide, fluorescence polarization; 360,000 compounds, 2.8% hits; P53350; Potency, µM, most hits filed as inhibitors; AID 720504; further: series mostly up to about 57 µM; nearly all actives have a fitted effect of over 65% in size
G9a inh = G9a (human) methyltransferase inhibition. Q96KQ7. G9a H3K9 monomethylation, AlphaScreen, 2 h. Potency, µM (doses to about 102 µM), hits mostly inhibitors. 350,000 compounds, 8.8% hits; further: nearly all actives have a fitted effect of over 75% in size
Target sequence (Q96KQ7 913-1193 limits assumed): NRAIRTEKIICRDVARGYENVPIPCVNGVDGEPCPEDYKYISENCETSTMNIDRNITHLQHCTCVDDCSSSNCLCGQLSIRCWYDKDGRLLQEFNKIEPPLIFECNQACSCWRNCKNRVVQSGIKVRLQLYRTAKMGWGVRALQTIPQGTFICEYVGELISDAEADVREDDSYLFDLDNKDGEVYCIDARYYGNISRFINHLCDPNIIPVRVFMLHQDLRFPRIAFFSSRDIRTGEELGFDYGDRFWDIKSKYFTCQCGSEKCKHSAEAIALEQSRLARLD
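Enzyme 20 nM + cpd, 15 min RT; add b-H3K9 pep 500 nM / SAM 20 uM; 2 h RT; anti-H3K9me1 Ab 0.5 ug/mL + SA donor / anti-rabbit acceptor beads 20 ug/mL each, 10 min; AlphaScreen read.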
Of the large screens only hits and unclear results are named; the others gave an inactive call; ! = a repeat was not active. Only some compounds are listed: those with a hit (about 12% of all), similar ones and a draw of the others. The call rests on the fitted dose curve; in most records, active means well fitted curve in the direction sought with a large enough effect; inconclusive means small, poorly fitted or top-dose-only effect, or another doubt; inactive means no such curve, though single readings can be large; an effect the other way counts as inactive or inconclusive.

Cc1cc(C)n(-c2nc3ccccc3c(=O)n2OCCOc2ccccc2)n1	PLK1 PBD inh 3.36µM
N#CC(Cc1ccc(O)c(O)c1)C(=O)N1CCc2ccccc21 (stereo unspecified)	G9a inh 7.1µM (no result: BAZ2B inh, HP1b binding inh, JMJD2A Tudor inh, Sfp PPTase inh, PLK1 PBD inh)
OC(COc1ccc(Cl)c2ccccc12)CN1CCN(c2ccccn2)CC1 (stereo unspecified)	BAZ2B inh inconclusive, HP1b binding inh inconclusive, JMJD2A Tudor inh inconclusive, Sfp PPTase inh 79µM
O=C(c1ccc(F)cc1F)N1CCCc2ccccc21	none
Cc1nc2ccccn2c1/C(O)=C1\C(=O)C(=O)N(CCN2CCOCC2)C1c1ccncc1 (stereo unspecified)	BAZ2B inh inconclusive, JMJD2A Tudor inh 25µM, G9a inh inconclusive
OC1(c2ccc3ccccc3c2)CCN(Cc2ccccc2)C1 (stereo unspecified)	Sfp PPTase inh 89µM
CC(C)CC(CSc1ccc(Br)cc1)N1CCN(CC(C)C)CCC1=O (stereo unspecified)	none (no result: BAZ2B inh, PLK1 PBD inh, G9a inh)
O=c1[nH]c(CN2CCN(S(=O)(=O)c3ccc4ccccc4c3)CC2)nc2ccccc12	JMJD2A Tudor inh inconclusive
Cc1ccc(-n2c(=S)[nH]c3sc4c(c3c2=O)CCC4)cc1	PLK1 PBD inh 24µM, G9a inh 45µM
C=CCn1c(=N)n(CC(O)COc2ccccc2OC)c2ccccc21 (stereo unspecified)	none
COc1ccc(-c2noc(CNC(=O)c3cc(OC)c(OC)c(OC)c3)n2)cc1	none (no result: Sfp PPTase inh, PLK1 PBD inh)
COc1ccc(-n2c(COc3ccccc3)nnc2SCC(N)=O)cc1	G9a inh 45µM
CCn1c(C)nc2cc(C(=O)NNS(=O)(=O)c3c(F)cc(F)c(Cl)c3F)ccc21	JMJD2A Tudor inh 25µM, G9a inh 40µM
COc1cccc(C2C(C(=O)c3cc4ccccc4o3)=C(O)C(=O)N2CCN(C)C)c1OC (stereo unspecified)	none (no result: BAZ2B inh, Sfp PPTase inh, G9a inh)
Cc1ccc(CN(Cc2ccco2)C(=O)c2cccc(C)c2)cc1	none (no result: Sfp PPTase inh, PLK1 PBD inh)
C=CCNCCCCOc1cccc(Br)c1	BAZ2B inh 32µM, HP1b binding inh inconclusive, JMJD2A Tudor inh 0.71µM, Sfp PPTase inh 45µM (no result: G9a inh)
CCC(C)Oc1cc(-c2ccnc(Nc3cccc(Cl)c3)n2)ccn1 (stereo unspecified)	JMJD2A Tudor inh inconclusive, PLK1 PBD inh 24µM
O=C(O)C(Cc1ccccc1)N1C(=O)c2c(Cl)c(Cl)c(Cl)c(Cl)c2C1=O (stereo unspecified)	JMJD2A Tudor inh 89µM, PLK1 PBD inh inconclusive (no result: BAZ2B inh, Sfp PPTase inh, G9a inh)
Cc1cccn2c(CN3CCCC(c4ccccc4)C3)c(C(=O)N3CCOCC3)nc12 (stereo unspecified)	none
Cc1ccc(C)c(OCCCNC2CCCC2)c1C	BAZ2B inh inconclusive, HP1b binding inh inconclusive, JMJD2A Tudor inh 0.79µM, G9a inh 7.1µM
Cc1ccc2c(c1)-c1c(cnc3cc(-c4ccc(F)cc4)nn13)CO2	none (no result: Sfp PPTase inh, PLK1 PBD inh)
COc1ccc(-n2c(NN)nc3sc4c(c3c2=O)CCCC4)cc1	G9a inh 50µM
C=CCn1c(Oc2ccccc2)nc2c1c(=O)n(C)c(=O)n2C	BAZ2B inh inconclusive (no result: G9a inh)
CCOc1ccc(NCC(=O)c2ccc(C)cc2)cc1	BAZ2B inh 35µM, JMJD2A Tudor inh inconclusive
Cc1ccc2nc(Cl)c3cc(C(=O)NCCCN(C)Cc4ccccc4)sc3c2c1	BAZ2B inh 22.4µM, JMJD2A Tudor inh inconclusive, G9a inh inconclusive (no result: Sfp PPTase inh, PLK1 PBD inh)
Cc1cc[n+](-c2[nH]c(=O)sc2/C=N/N=C(\[O-])c2ccncc2)cc1	BAZ2B inh 56µM
Clc1ccc(C2=Nn3c(nnc3-c3n[nH]c4c3CCC4)SC2)cc1Cl	JMJD2A Tudor inh inconclusive, G9a inh 11µM
O=C(CSc1ccc2nnc(CCNC(=O)c3ccc(F)cc3)n2n1)NCc1ccco1	none
O=C(CSc1n[nH]c(-c2ccccc2)n1)N1CCOCC1	BAZ2B inh inconclusive
CCOC(=O)c1c(N2C(=O)C3C4C=CC(O4)C3C2=O)sc2c1CCCC2 (stereo unspecified)	HP1b binding inh inconclusive, JMJD2A Tudor inh 56µM, Sfp PPTase inh 8.9µM, G9a inh 1.8µM
COc1cc(CN(C(=O)c2ccc(OC(C)C)cc2)c2ccccn2)cc(OC)c1OC	none (no result: Sfp PPTase inh, PLK1 PBD inh)
CCCCOC(=O)n1c(=S)oc2cc(Cl)ccc21	Sfp PPTase inh 56.2µM, PLK1 PBD inh inconclusive
CCSc1cc(C2C(C(=O)OC)=C(C)NC3=C2C(=O)CCC3)c(C)o1 (stereo unspecified)	BAZ2B inh inconclusive, HP1b binding inh inconclusive, JMJD2A Tudor inh inconclusive, G9a inh 7.1µM
CC(=O)C1=C(c2cccc([N+](=O)[O-])c2)N(C(C)=O)n2c(C)nnc2S1	BAZ2B inh inconclusive, G9a inh 10µM
C=C(C)Cn1c(SCC(=O)Nc2ccccc2C)nc2sc3c(c2c1=O)CCCC3	none (no result: Sfp PPTase inh, PLK1 PBD inh)
COc1ccc(OCCCN(C)Cc2ccccc2)cc1	BAZ2B inh inconclusive, HP1b binding inh inconclusive, JMJD2A Tudor inh 25.1µM, G9a inh 12.6µM
NS(=O)(=O)c1ccc(Sc2ccccn2)c([N+](=O)[O-])c1	none
O=C(CSc1nnc2scc(-c3ccc(Cl)cc3)n12)NCc1ccco1	none
CCOc1ccc(NC(=S)N(CC)Cc2ccccc2)cc1	none (no result: HP1b binding inh, JMJD2A Tudor inh, PLK1 PBD inh)
Cc1ccc2nc(NCCNC(=O)c3ccccc3)c(C#N)cc2c1	none (no result: G9a inh)
CC(=O)N1CCN(S(=O)(=O)c2cccc(C(=O)Nc3ccc4c(c3)CCC4)c2)CC1	G9a inh 28µM
CC1CN(Cc2ccc(C#N)cc2Cl)CC(C)O1 (stereo unspecified)	JMJD2A Tudor inh inconclusive, G9a inh 35µM
CC1CCCCN1c1nnc(NC(=O)c2cc(-c3ccc(Br)cc3)on2)s1 (stereo unspecified)	none
O=C(OCC#CCSc1nnc(-c2cccc3ccccc23)o1)c1cc(F)c(F)c(F)c1	none (no result: BAZ2B inh, HP1b binding inh, Sfp PPTase inh, PLK1 PBD inh, G9a inh)
Cc1[nH]n(-c2ccccc2)c(=S)c1C=NCCCN=Cc1c(C)[nH]n(-c2ccccc2)c1=S	BAZ2B inh inconclusive, HP1b binding inh 14µM, JMJD2A Tudor inh 2µM, PLK1 PBD inh 17µM, G9a inh 1.8µM
Cc1ccc(C(O)C2=CCCC2=O)cc1 (stereo unspecified)	none (no result: BAZ2B inh, HP1b binding inh, JMJD2A Tudor inh, PLK1 PBD inh, G9a inh)
CSc1ccc(CN2CCC2(C)C(=O)NCc2cccc(C(F)(F)F)c2)cc1 (stereo unspecified)	none (no result: BAZ2B inh, HP1b binding inh, JMJD2A Tudor inh, Sfp PPTase inh, G9a inh)
Cn1c(SCC(=O)NCc2cccs2)nnc1-c1ccc(O)cc1	JMJD2A Tudor inh inconclusive, PLK1 PBD inh 24µM
Cc1sc(/N=C/c2c(O)ccc3ccccc23)c(C#N)c1C	G9a inh 10µM (no result: HP1b binding inh, JMJD2A Tudor inh, PLK1 PBD inh)
C/C(CC(=O)Nc1ccc(N(C)C)cc1)=N\NC(=O)c1ccc([N+](=O)[O-])cc1Cl	BAZ2B inh inconclusive, HP1b binding inh inconclusive, JMJD2A Tudor inh inconclusive, PLK1 PBD inh 21.2µM, G9a inh 44.7µM
CN(C)CCCNC(NC(=O)c1cccs1)C(Cl)(Cl)Cl (stereo unspecified)	none
CC#CCN1c2ccccc2[C@]23C[C@@H](C(=O)OC)N(S(=O)(=O)c4ccc(Br)cc4)C2=NC(C(=O)OC)=C(C(=O)OC)[C@H]13	none (no result: BAZ2B inh, HP1b binding inh, JMJD2A Tudor inh, PLK1 PBD inh, G9a inh)
